Data taken from article PMC5540273 (PLoS ONE, 2017).

Key:
Settings in all cases: concentration: 1 μM, replicates: in singlicate; n = 1
EPHA1 = system: EPHA1
EPHA2 = system: EPHA2
EPHA3 = system: EPHA3
EPHA4 = system: EPHA4
EPHA5 = system: EPHA5
EPHA6 = system: EPHA6
EPHA7 = system: EPHA7
EPHA8 = system: EPHA8
EPHB1 = system: EPHB1
EPHB2 = system: EPHB2
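Note: KINOMEscan kinase panel screen.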

In the case of `COc1cc(Nc2ccnc3ccc(C(F)(F)F)cc23)cc(OC)c1OC` [GW577382], the “%Inh” value (EPHA1) is reported as 61%, the “%Inh” value (EPHA2) is reported as 35% and the “%Inh” value (EPHA3) is reported as 27%. For the same molecule, the “%Inh” value (EPHA4) was 14%, the “%Inh” value (EPHA5) was 2% and the “%Inh” value (EPHA6) was 0%. The “%Inh” value (EPHA7) was 10%, the “%Inh” value (EPHA8) was 75% and the “%Inh” value (EPHB1) was 10%. For the same molecule, the “%Inh” value (EPHB2) was 26%.

For `O=c1cc(N2CCOCC2)nc2n(Cc3ccc(F)c(Cl)c3)ccn12` [GSK2297099], the “%Inh” value (EPHA1) was 12%, the “%Inh” value (EPHA2) was 0% and the “%Inh” value (EPHA3) was 18%. The “%Inh” value (EPHA4) was 3%, the “%Inh” value (EPHA5) was 0% and the “%Inh” value (EPHA6) was 0%. The “%Inh” value (EPHA7) was 6%, the “%Inh” value (EPHA8) was 6% and the “%Inh” value (EPHB1) was 7%. For the same molecule, the “%Inh” value (EPHB2) was 0%.

`C[C@@H]1CC[C@H](C(=O)NC2CCCCC2)CN1c1cc(-c2ccc3c(N)n[nH]c3c2)nc(N)n1` [GSK2291363] was tested, and the “%Inh” value (EPHA1) was 6%, the “%Inh” value (EPHA2) was 23% and the “%Inh” value (EPHA3) was 18%. The “%Inh” value (EPHA4) was 12%, the “%Inh” value (EPHA5) was 11% and the “%Inh” value (EPHA6) was 10%. For the same molecule, the “%Inh” value (EPHA7) was 8%, the “%Inh” value (EPHA8) was 22% and the “%Inh” value (EPHB1) was 26%. The “%Inh” value (EPHB2) was 8%.

With `O=C(Nc1ccc2c(c1)OCO2)NC1CCN(c2ccnc(NCc3ccc(F)cc3)n2)CC1` [GSK1379859] the “%Inh” value (EPHA1) was 8%, the “%Inh” value (EPHA2) was 0% and the “%Inh” value (EPHA3) was 0%. For the same molecule, the “%Inh” value (EPHA4) was 13%, the “%Inh” value (EPHA5) was 0% and the “%Inh” value (EPHA6) was 8%. The “%Inh” value (EPHA7) was 1%, the “%Inh” value (EPHA8) was 0% and the “%Inh” value (EPHB1) was 0%. For the same molecule, the “%Inh” value (EPHB2) was 37%.

For `O=C(NCCNc1ccnc(Nc2ccc(F)cc2)n1)Nc1ccc2c(c1)OCO2` [GSK1379882], the “%Inh” value (EPHA1) was 15%, the “%Inh” value (EPHA2) was 0% and the “%Inh” value (EPHA3) was 0%. For the same molecule, the “%Inh” value (EPHA4) was 0%, the “%Inh” value (EPHA5) was 0% and the “%Inh” value (EPHA6) was 0%. For the same molecule, the “%Inh” value (EPHA7) was 0%, the “%Inh” value (EPHA8) was 0% and the “%Inh” value (EPHB1) was 18%. The “%Inh” value (EPHB2) was 0%.

`COc1cccc(C2=C(Nc3cccc(C(=O)O)c3)C(=O)NC2=O)c1` [SB-390770] was tested, and the “%Inh” value (EPHA1) was 9%, the “%Inh” value (EPHA2) was 23% and the “%Inh” value (EPHA3) was 0%. For the same molecule, the “%Inh” value (EPHA4) was 10%, the “%Inh” value (EPHA5) was 0% and the “%Inh” value (EPHA6) was 11%. For the same molecule, the “%Inh” value (EPHA7) was 0%, the “%Inh” value (EPHA8) was 0% and the “%Inh” value (EPHB1) was 8%. The “%Inh” value (EPHB2) was 9%.

For `COC(=O)c1c(-c2ccccc2)c2cc(C)ccc2c(=O)n1Cc1ccccc1`, the “%Inh” value (EPHA1) was 0%, the “%Inh” value (EPHA2) was 0% and the “%Inh” value (EPHA3) was 14%. For the same molecule, the “%Inh” value (EPHA4) was 61%, the “%Inh” value (EPHA5) was 0% and the “%Inh” value (EPHA6) was 75%. The “%Inh” value (EPHA7) was 0%, the “%Inh” value (EPHA8) was 0% and the “%Inh” value (EPHB1) was 0%. For the same molecule, the “%Inh” value (EPHB2) was 2%.

`CCC(=O)c1c(-c2ccccc2)c2cc(Cl)ccc2c(=O)n1Cc1cc(S(C)(=O)=O)n(CC(N)=O)n1` was tested, and the “%Inh” value (EPHA1) was 0%, the “%Inh” value (EPHA2) was 15% and the “%Inh” value (EPHA3) was 0%. The “%Inh” value (EPHA4) was 0%, the “%Inh” value (EPHA5) was 0% and the “%Inh” value (EPHA6) was 0%. For the same molecule, the “%Inh” value (EPHA7) was 0%, the “%Inh” value (EPHA8) was 0% and the “%Inh” value (EPHB1) was 0%. For the same molecule, the “%Inh” value (EPHB2) was 0%.

With `Cn1c(=O)c(F)c(Nc2ccc(I)cc2F)c2c(=O)n(OC[C@H](O)CO)cnc21` the “%Inh” value (EPHA1) was 36%, the “%Inh” value (EPHA2) was 15% and the “%Inh” value (EPHA3) was 0%. The “%Inh” value (EPHA4) was 16%, the “%Inh” value (EPHA5) was 5% and the “%Inh” value (EPHA6) was 12%. The “%Inh” value (EPHA7) was 14%, the “%Inh” value (EPHA8) was 19% and the “%Inh” value (EPHB1) was 20%. The “%Inh” value (EPHB2) was 34%.

In the case of `Nc1n[nH]c2ncc(-c3ccccc3)cc12` [SB-517081], the “%Inh” value (EPHA1) is reported as 0%, the “%Inh” value (EPHA2) is reported as 2% and the “%Inh” value (EPHA3) is reported as 0%. For the same molecule, the “%Inh” value (EPHA4) was 0%, the “%Inh” value (EPHA5) was 0% and the “%Inh” value (EPHA6) was 0%. The “%Inh” value (EPHA7) was 5%, the “%Inh” value (EPHA8) was 10% and the “%Inh” value (EPHB1) was 18%. The “%Inh” value (EPHB2) was 14%.

For `CCC(=O)c1c(-c2ccccc2)c2cc(Cl)ccc2c(=O)n1Cc1cc(C(=O)NC2CC2)n(C)n1`, the “%Inh” value (EPHA1) was 4%, the “%Inh” value (EPHA2) was 3% and the “%Inh” value (EPHA3) was 8%. The “%Inh” value (EPHA4) was 26%, the “%Inh” value (EPHA5) was 0% and the “%Inh” value (EPHA6) was 38%. For the same molecule, the “%Inh” value (EPHA7) was 11%, the “%Inh” value (EPHA8) was 4% and the “%Inh” value (EPHB1) was 7%. The “%Inh” value (EPHB2) was 4%.

In the case of `CCC(=O)c1c(-c2ccccc2)c2cc(Cl)ccc2c(=O)n1Cc1cc(S(C)(=O)=O)n(CC(F)F)n1`, the “%Inh” value (EPHA1) is reported as 2%, the “%Inh” value (EPHA2) is reported as 0% and the “%Inh” value (EPHA3) is reported as 7%. The “%Inh” value (EPHA4) was 2%, the “%Inh” value (EPHA5) was 0% and the “%Inh” value (EPHA6) was 2%. The “%Inh” value (EPHA7) was 0%, the “%Inh” value (EPHA8) was 0% and the “%Inh” value (EPHB1) was 0%. For the same molecule, the “%Inh” value (EPHB2) was 0%.

In the case of `Cc1ccccc1COc1cc(-n2cnc3cc(Cl)ccc32)sc1C(N)=O` [GW813349], the “%Inh” value (EPHA1) is reported as 9%, the “%Inh” value (EPHA2) is reported as 6% and the “%Inh” value (EPHA3) is reported as 0%. For the same molecule, the “%Inh” value (EPHA4) was 0%, the “%Inh” value (EPHA5) was 0% and the “%Inh” value (EPHA6) was 0%. For the same molecule, the “%Inh” value (EPHA7) was 0%, the “%Inh” value (EPHA8) was 0% and the “%Inh” value (EPHB1) was 14%. The “%Inh” value (EPHB2) was 19%.

In the case of `O=C(Nc1n[nH]c2cc(-c3ccccc3F)ccc12)C1CC1` [SB-733371], the “%Inh” value (EPHA1) is reported as 22%, the “%Inh” value (EPHA2) is reported as 0% and the “%Inh” value (EPHA3) is reported as 19%. The “%Inh” value (EPHA4) was 0%, the “%Inh” value (EPHA5) was 0% and the “%Inh” value (EPHA6) was 5%. For the same molecule, the “%Inh” value (EPHA7) was 0%, the “%Inh” value (EPHA8) was 22% and the “%Inh” value (EPHB1) was 4%. The “%Inh” value (EPHB2) was 0%.

With `Nc1nc(N)c2nc(-c3ccccc3)[nH]c2n1` [SKF-12778] the “%Inh” value (EPHA1) was 12%, the “%Inh” value (EPHA2) was 20% and the “%Inh” value (EPHA3) was 3%. For the same molecule, the “%Inh” value (EPHA4) was 17%, the “%Inh” value (EPHA5) was 3% and the “%Inh” value (EPHA6) was 8%. The “%Inh” value (EPHA7) was 3%, the “%Inh” value (EPHA8) was 4% and the “%Inh” value (EPHB1) was 18%. For the same molecule, the “%Inh” value (EPHB2) was 10%.
